This is an account of results in PubChem BioAssay (NCATS).

Experiment [1] has as its target Lysosomal acid glucosylceramidase (Homo sapiens) (UniProt P04062). The experiment can be described thus: Glucocerebrosidase-p2 (AID 348; in the data active = potency below about 10 µM; also: potency is read from the fitted curve at half-maximal effect). The following applies: purified GBA, blue fluorogenic substrate, 40 min. The method in brief:
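Compounds titrated from 0.6 nM upwards against 0.2 nM enzyme in pH 5.9 citric acid/KH2PO4, taurocholate, tween-20; blue fluorogenic substrate 80 uM, 40 min room temperature, stopped and read Ex 365/Em 440 for AC50.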

Experiment [2] concerns the target Cytochrome P450 1A2 (Homo sapiens) (UniProt P05177). Put plainly: p450-cyp1a2 (AID 410; calls by dose curve; also: potency is read from the fitted curve at half-maximal effect;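 as to activity change, negative = inhibition: -100% = full effect of reference inhibitor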). The settings on record: recombinant CYP1A2, luciferin-ME demethylation, luminescence; series mostly up to 57 µM. The method in brief: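 Luminescent readout of luciferin formed from Luciferin-ME by human CYP1A2; data normalized against complete inhibition by 57 uM furafylline. Enzyme 20nM, substrate 100uM at Km, 100mM KPO4 buffer, 60 min reaction at room temperature.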

For experiment [3], the target named is Glucocorticoid receptor (Homo sapiens) (UniProt P04150). Put plainly: GR-EFC Redistribution (AID 451; calls by dose curve; also: potency is read from the fitted curve at half-maximal effect). The following applies: CHO-K1 GR-EFC translocation, beta-gal luminescence, 2 h. The method in brief: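 CHO-K1 cells expressing nuclear EA and GR-ED fragments of b-gal; compounds titrated up to 46 uM final, 2 h at 37 C. GR nuclear translocation read as complemented b-gal luminescence after 1 h RT detection.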

For experiment [4], the target named is 3',5'-cyclic-AMP phosphodiesterase 4B (Homo sapiens) (UniProt Q07343). Put plainly: qHTS Assay for Inhibitors of PDE-IV (AID 607; active = well fitted activation curve with a large enough effect in the main read-out, with a control signal flat, not every such curve was filed as active; also: % of control where 0% means no effect). The following applies: HEK293 ACTOne CNG channel cells, membrane potential fluorescence; series mostly up to 22.9 µM. The method in brief: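 The readout is membrane depolarisation from a cAMP-sensing CNG channel, detected with a potential dye at ex 535/em 590. Cells were HEK293-derived (endogenous PDE-IV) at 1000 cells/well, titrated up to 22.9 uM final.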
A general note: In qHTS, concentration-response curves come from the screen itself.

For experiment [5], the target named is Cytochrome P450 3A4 (Homo sapiens) (UniProt P08684). The experiment can be described thus: qHTS Assay for Activators of Cytochrome P450 3A4 (AID 885). Also: nearly all actives have a fitted effect of over 65% in size. The settings on record: recombinant CYP3A4, Luciferin-PPXE luminescence, 60 min; series mostly up to 57.1 µM. The method in brief: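 Steps: enzyme/substrate mix dispensed; compound added, 10 min RT; NADPH regeneration solution added, 60 min RT; luciferin detection buffer stops reaction; 20 min later luminescence measured.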

The target of experiment [6] is Cytochrome P450 2C19 (Homo sapiens) (UniProt P33261). The experiment can be described thus: qHTS Assay for Inhibitors and Substrates of Cytochrome P450 2C19 (AID 899). Also: % is scaled to controls: 0 for no effect and ±100 for the full control effect; nearly all actives have a fitted effect of over 60% in size. The settings on record: recombinant CYP2C19, luciferin-H EGE luminescence; series mostly up to 57.1 µM. In outline: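 Signal comes from luciferase acting on luciferin released by CYP2C19-mediated hydroxylation of Luciferin-H EGE, 10uM (KM). Assay mix: 5nM enzyme, 50mM KPO4; 60 min at 37C with NADPH regeneration. Data normalized against 57uM ketoconazole.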

The nature of experiment [7]: qHTS Assay for Lipid Storage Modulators (AID 1519; calls by dose curve). The following applies: Drosophila S3 cells, BODIPY lipid droplet/cell ratio, laser cytometry, cells loaded with oleic acid. In outline: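 Cells seeded at 5,000 per well were treated with compounds over a concentration series and loaded with oleic acid (400 uM, as added). Lipid droplet fluorescence (488 nm excitation, 500-530 nm channel) was read by laser-scanning cytometry and normalized to 20 uM Triacsin C.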

Experiment [8] deals with Dual specificity protein kinase CLK4 (Homo sapiens) (UniProt Q9HAZ1). Put plainly: qHTS Assay for Inhibitors of CDC-like Kinase 4 (ADP-Glo Assay) (AID 1771). Also: % is scaled to controls: 0 for no effect and ±100 for the full control effect; nearly all actives have a fitted effect of over 70% in size. The settings on record: recombinant CLK4, ADP-Glo luminescence; series mostly up to 80 µM. In outline:
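Luminescence from ADP-Glo reports ADP produced by 25 nM Clk4 acting on 100 uM RS repeat peptide with 1 uM ATP over 1 hr at room temperature; residual ATP is depleted before ADP is converted to ATP for detection.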

Experiment [9] shares this target. The experiment can be described thus: qHTS Assay for Inhibitors of CDC-like Kinase 4 (ADP-FP Assay) (AID 1795).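 Also: recombinant human CLK4 phosphorylating RS repeat peptide at 1 µM ATP; % is scaled to controls: 0 for no effect and ±100 for the full control effect; nearly all actives have a fitted effect of over 60% in size.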 The following applies: Transcreener ADP fluorescence polarization; series mostly up to 50 µM. The method in brief: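 Clk4 6.25 nM; RS peptide 100 uM; ATP 1 uM; 25 mM Tris pH 7.5, 10 mM MgCl2; 1 h reaction. ADP detected via antibody/orange tracer FP displacement; TG003 positive control.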

Experiment [10] deals with Ubiquitin carboxyl-terminal hydrolase 1 (Homo sapiens) (UniProt O94782). Put plainly: Inhibitors of USP1/UAF1: Pilot qHTS (AID 504865).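 Also: rhodamine fluorescence freed from ubiquitin-rhodamine substrate followed over time; top concentration of the series differs between compounds; % is scaled to controls: 0 for no effect and ±100 for the full control effect; nearly all actives have a fitted effect of over 35% in size.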 The settings on record: purified USP1/UAF1, Ub-rhodamine cleavage fluorescence; series mostly up to 54.9 µM. The method in brief: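 In 50mM HEPES pH 7.8 containing 0.5mM EDTA, 1mM TCEP, 0.1 mg/ml BSA and 0.01% Tween-20, 1nM USP1/UAF1 is exposed to compound for 15 min, then Ub-Rho (150nM final) is added and fluorescence is read over time.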

The nature of experiment [11]: Counterscreen qHTS for small molecule stabilizers of the endoplasmic reticulum resident proteome: GLuc-NoTag assay (AID 1508627).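 Also: SH-SY5Y cells given compound then 100 nM thapsigargin to empty ER calcium; 0% = thapsigargin alone and -100% = DMSO vehicle control.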 The following applies: Gaussia luciferase NoTag secretion counterscreen, luminescence, thapsigargin 100 nM for final 4 h; series mostly up to 76.4 µM. In outline: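 SH-SY5Y cells stably expressing constitutively secreted GLuc without SERCaMP tag, exposed to compound for 19 hr, then to 100 nM thapsigargin for 4 hr at 37C. Medium luciferase was read by coelenterazine luminescence without lysis.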
On the technique in general: The purpose of a counterscreen is to sort out artefacts and off-target activity.

A short description of experiment [12]: Confirmatory qHTS for small molecule stabilizers of the endoplasmic reticulum resident proteome: Secreted ER Calcium Modulated Protein (SERCaMP) assay (AID 1508628). Also: nearly all actives have a fitted effect of over 40% in size. Also: potency is read from the fitted curve at half-maximal effect. The settings on record: SERCaMP secreted luciferase ER calcium/proteostasis reporter; series mostly up to 76.3 µM. The method in brief:
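SH-SY5Y cells stably expressing GLuc-SERCaMP, treated 16 h with compound (primary 1.53, 7.67, 38.3 uM; confirmation 11 concentrations, up to 76.6 uM), then 100 nM thapsigargin for 4 h. Secreted Gaussia luciferase in medium read by coelenterazine luminescence.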

Experiment [13] can be described thus: Cell Viability qHTS for small molecule stabilizers of the endoplasmic reticulum resident proteome (AID 1508629).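 Also: human SH-SY5Y neuroblastoma cells carrying the GLuc-SERCaMP reporter; compound exposure about 46 h in total before the viability read; % is scaled to controls: 0 for no effect and ±100 for the full control effect.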 The settings on record: cell viability counter-screen, 100 nM thapsigargin for final 4 h.
Experiment [14] can be described thus: AP1 Signaling Pathway (AID 357; active = well fitted curve in either direction with a large enough effect, not every such curve was filed as active; also: % is scaled to controls: 0 for no effect and ±100 for the full control effect). The settings on record: ME-180 AP-1-bla reporter, EGF-induced, beta-lactamase ratio, 5 h; at 7.69 µM (top of the series) unless noted. The method in brief: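 Read-out was the 460nm/530nm emission ratio (excitation 405nm) after CCF4 loading for 2.5 hours at room temperature. Cells carried an AP-1-driven beta-lactamase reporter, were stimulated with EC50 EGF plus compound for 5 hours, and AC50 values came from titrations.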

A short description of experiment [15]: NFAT Signaling Pathway (AID 444; active = well fitted curve in either direction with a large enough effect, not every such curve was filed as active;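 also: carbachol stimulus at about its EC50 of 1 µM final; % is scaled to controls: 0 for no effect and ±100 for the full control effect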). The settings on record: Jurkat NFAT-bla M1, carbachol, beta-lactamase ratio, 5 h; at 7.69 µM (top of the series) unless noted. In outline: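 Jurkat cells with NFAT-driven β-lactamase reporter and co-expressed M1 receptor, stimulated with carbachol (final 1 uM, ~EC50), compound titration, 5 h at 37 °C. CCF4 loaded 1 h at RT; 460/530 nm ratio gave %activity and AC50.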

Experiment [16] in a line: Stat Signaling Pathway (AID 446; active = well fitted curve in either direction with a large enough effect, not every such curve was filed as active;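 also: ME-180 cervical cancer cells given 40 pM IL-6 alongside compound; SIE-controlled beta-lactamase reporter measured as 460/530 nm FRET emission ratio; % is scaled to controls: 0 for no effect and ±100 for the full control effect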). The settings on record: ME-180 SIE beta-lactamase reporter, IL-6 stimulated, 5 h; at 7.69 µM (top of the series) unless noted. In outline:
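Screening format detects activators and inhibitors alike: ME-180 SIE-bla cells stimulated at 40 pM IL-6 for 5 hrs with compound, then dual-emission beta-lactamase read at 405 nm excitation.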

Experiment [17] addresses Glucocorticoid receptor (Homo sapiens) (UniProt P04150). Put plainly: GR-GFP Redistribution (AID 450;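 active = compounds whose dose series gives a full or clear partial fitted curve of increased nuclear translocation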; also: potency is read from the fitted curve at half-maximal effect). The settings on record: U2OS GR-GFP nuclear translocation, laser cytometry, 2 h.
The target in experiment [18] is Mitogen-activated protein kinase 10 (Mus musculus) (UniProt Q61831). Put plainly: JNK3 AlphaScreen Assay (AID 530; active = well fitted curve in either direction with a large enough effect, not every such curve was filed as active). The following applies: JNK3 lysate, c-Jun phosphorylation; series mostly up to 57.1 µM. In outline: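 Pre-activated (IL-1β/TNFα) JNK3 in HepG2 lysates phosphorylates biotin-GST-cJun(1-79), 10 uM ATP; anti-phospho-cJun(Ser73) AlphaScreen read at room temperature, pH 7.6 Tris buffer. Compounds pre-incubated 15 min as titrations.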
Background: Bead proximity is the source of the signal in Alpha formats.

In experiment [19] the target is Cytochrome P450 3A4 (Homo sapiens) (UniProt P08684). Put plainly: qHTS Assay for Inhibitors and Substrates of Cytochrome P450 3A4 (AID 884). Also: potency is read from the fitted curve at half-maximal effect; nearly all actives have a fitted effect of over 50% in size. The settings on record: recombinant CYP3A4, Luciferin-PPXE luminescence; series mostly up to 57.1 µM. In outline: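 20 nM human CYP3A4 with 25 uM Luciferin-PPXE (at KM) in 200 mM KPO4, preincubated 10 min with compound; NADPH regeneration started a 60 min RT reaction. Luciferin detected by luminescence, normalized to 57 uM ketoconazole as full inhibition.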

Experiment [20] is described as follows: qHTS Assay for Identification of Small Molecule Agonists for Hypoxia Response Element Signaling Pathway (AID 914; active = well fitted activation curve with a large enough effect in the signal ratio, with a control signal flat, not every such curve was filed as active; the % refers to the signal ratio; also: % of control where 0% means no effect). The settings on record: ME-180 (cervical carcinoma) HRE-bla reporter, beta-lactamase ratio, CoCl2, 17 h; activation: stronger effect = higher value. In outline: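 A beta-lactamase reporter under hypoxia response element control in ME-180 cells served as the system. Compound titrations plus EC50 CoCl2 ran 17 h at 37 degrees Celsius; AC50 values were fitted from %Activity.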

Each structure is given as a SMILES string. Records with an inconclusive call do not appear. Calls of active or inactive are those of the source. Unless noted, calls follow the shape of the dose curve; as a rule, active = well fitted curve in the direction sought with a large enough effect; inconclusive = small, poorly fitted or top-dose-only effect, or another doubt; inactive = no such curve, though single readings can be large; an effect the other way counts as inactive or inconclusive.

Sequence of Cytochrome P450 3A4 (Homo sapiens) (P08684 whole entry, looked up): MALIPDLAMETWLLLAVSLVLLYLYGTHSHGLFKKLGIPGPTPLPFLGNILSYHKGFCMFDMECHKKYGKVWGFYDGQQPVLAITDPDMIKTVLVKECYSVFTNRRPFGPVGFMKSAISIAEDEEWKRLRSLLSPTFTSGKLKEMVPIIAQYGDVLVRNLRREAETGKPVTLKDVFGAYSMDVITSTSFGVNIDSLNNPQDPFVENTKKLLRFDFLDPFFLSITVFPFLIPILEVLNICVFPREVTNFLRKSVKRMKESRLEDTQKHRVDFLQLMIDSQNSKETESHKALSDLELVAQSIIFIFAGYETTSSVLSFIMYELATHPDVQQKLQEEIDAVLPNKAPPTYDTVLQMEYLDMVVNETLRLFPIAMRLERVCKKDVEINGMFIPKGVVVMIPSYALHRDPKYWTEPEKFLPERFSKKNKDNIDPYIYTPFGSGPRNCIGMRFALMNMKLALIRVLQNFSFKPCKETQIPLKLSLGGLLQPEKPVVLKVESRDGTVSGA
Sequence of Glucocorticoid receptor (Homo sapiens) (P04150 whole entry, looked up, the tested form may be a part): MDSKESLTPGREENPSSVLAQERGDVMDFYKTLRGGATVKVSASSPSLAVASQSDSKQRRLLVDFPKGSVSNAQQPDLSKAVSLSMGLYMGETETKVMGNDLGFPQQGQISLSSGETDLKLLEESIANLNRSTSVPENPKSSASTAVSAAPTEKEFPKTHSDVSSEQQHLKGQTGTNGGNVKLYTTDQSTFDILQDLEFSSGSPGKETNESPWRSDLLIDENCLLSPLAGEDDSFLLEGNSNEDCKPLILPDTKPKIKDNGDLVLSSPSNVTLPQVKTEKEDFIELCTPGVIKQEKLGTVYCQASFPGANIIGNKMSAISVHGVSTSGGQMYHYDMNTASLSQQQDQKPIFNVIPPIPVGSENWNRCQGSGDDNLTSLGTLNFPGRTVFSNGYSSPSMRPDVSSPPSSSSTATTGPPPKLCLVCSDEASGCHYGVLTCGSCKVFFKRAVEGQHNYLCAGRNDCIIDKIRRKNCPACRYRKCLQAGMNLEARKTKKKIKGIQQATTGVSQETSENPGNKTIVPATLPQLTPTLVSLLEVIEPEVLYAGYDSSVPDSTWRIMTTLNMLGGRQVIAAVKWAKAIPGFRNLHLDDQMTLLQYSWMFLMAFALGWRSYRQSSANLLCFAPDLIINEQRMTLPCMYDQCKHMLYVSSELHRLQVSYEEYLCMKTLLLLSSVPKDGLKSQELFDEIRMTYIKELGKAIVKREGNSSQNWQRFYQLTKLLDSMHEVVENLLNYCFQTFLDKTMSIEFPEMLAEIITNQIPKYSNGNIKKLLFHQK
Sequence of Dual specificity protein kinase CLK4 (Homo sapiens) (Q9HAZ1 whole entry, looked up): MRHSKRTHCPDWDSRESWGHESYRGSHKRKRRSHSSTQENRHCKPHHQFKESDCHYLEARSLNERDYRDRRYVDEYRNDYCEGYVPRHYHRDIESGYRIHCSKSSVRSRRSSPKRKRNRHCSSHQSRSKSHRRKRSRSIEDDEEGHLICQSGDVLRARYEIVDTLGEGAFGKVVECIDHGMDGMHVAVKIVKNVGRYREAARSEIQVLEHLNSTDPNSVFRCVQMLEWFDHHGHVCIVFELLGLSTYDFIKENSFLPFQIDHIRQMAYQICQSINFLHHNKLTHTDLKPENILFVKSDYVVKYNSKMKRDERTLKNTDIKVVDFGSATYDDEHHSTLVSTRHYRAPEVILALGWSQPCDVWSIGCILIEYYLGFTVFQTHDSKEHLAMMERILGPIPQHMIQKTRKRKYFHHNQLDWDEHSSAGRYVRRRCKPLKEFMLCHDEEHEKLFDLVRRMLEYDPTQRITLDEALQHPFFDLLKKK
Sequence of Cytochrome P450 1A2 (Homo sapiens) (P05177 whole entry, looked up): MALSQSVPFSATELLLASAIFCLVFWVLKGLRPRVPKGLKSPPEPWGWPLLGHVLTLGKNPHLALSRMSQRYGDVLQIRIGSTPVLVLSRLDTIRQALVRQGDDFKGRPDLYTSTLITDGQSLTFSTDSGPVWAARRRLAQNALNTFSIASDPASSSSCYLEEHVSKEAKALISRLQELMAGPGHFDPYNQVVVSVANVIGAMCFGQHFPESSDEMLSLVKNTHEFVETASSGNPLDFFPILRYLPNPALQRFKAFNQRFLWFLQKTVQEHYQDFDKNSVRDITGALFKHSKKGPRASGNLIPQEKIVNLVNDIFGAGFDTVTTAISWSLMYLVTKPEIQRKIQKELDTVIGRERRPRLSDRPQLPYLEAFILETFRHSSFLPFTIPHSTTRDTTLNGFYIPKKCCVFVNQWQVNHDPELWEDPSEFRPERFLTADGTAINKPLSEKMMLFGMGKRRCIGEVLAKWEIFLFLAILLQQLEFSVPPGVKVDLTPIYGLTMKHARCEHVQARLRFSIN
Sequence of Lysosomal acid glucosylceramidase (Homo sapiens) (P04062 whole entry, looked up): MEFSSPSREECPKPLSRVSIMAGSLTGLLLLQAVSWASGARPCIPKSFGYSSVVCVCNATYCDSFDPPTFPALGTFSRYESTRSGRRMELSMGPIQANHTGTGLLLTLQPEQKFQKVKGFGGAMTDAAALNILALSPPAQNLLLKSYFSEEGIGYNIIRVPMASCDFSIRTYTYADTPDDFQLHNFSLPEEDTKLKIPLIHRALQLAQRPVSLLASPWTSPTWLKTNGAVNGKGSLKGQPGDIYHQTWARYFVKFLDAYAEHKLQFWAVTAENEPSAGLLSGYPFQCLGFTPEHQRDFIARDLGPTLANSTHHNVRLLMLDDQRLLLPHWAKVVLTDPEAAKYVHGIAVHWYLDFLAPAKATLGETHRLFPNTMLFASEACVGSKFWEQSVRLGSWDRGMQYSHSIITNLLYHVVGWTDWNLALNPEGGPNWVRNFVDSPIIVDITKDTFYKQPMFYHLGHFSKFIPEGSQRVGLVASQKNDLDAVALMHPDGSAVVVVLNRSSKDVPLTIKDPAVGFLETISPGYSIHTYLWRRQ
Sequence of Cytochrome P450 2C19 (Homo sapiens) (P33261 whole entry, looked up): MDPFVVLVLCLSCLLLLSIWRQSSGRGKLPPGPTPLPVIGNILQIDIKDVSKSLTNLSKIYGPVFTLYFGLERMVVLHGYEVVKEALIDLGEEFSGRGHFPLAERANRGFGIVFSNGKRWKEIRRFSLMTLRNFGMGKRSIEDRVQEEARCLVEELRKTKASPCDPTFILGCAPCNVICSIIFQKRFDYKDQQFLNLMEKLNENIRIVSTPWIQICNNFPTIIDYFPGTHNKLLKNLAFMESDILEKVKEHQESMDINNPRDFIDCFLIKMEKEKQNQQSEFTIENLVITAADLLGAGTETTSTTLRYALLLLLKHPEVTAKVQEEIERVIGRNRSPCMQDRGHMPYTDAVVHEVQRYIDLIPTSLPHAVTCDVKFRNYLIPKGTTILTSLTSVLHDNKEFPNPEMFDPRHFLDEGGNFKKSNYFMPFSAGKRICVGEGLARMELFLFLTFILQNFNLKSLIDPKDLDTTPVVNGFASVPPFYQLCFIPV
Sequence of 3',5'-cyclic-AMP phosphodiesterase 4B (Homo sapiens) (Q07343 whole entry, looked up): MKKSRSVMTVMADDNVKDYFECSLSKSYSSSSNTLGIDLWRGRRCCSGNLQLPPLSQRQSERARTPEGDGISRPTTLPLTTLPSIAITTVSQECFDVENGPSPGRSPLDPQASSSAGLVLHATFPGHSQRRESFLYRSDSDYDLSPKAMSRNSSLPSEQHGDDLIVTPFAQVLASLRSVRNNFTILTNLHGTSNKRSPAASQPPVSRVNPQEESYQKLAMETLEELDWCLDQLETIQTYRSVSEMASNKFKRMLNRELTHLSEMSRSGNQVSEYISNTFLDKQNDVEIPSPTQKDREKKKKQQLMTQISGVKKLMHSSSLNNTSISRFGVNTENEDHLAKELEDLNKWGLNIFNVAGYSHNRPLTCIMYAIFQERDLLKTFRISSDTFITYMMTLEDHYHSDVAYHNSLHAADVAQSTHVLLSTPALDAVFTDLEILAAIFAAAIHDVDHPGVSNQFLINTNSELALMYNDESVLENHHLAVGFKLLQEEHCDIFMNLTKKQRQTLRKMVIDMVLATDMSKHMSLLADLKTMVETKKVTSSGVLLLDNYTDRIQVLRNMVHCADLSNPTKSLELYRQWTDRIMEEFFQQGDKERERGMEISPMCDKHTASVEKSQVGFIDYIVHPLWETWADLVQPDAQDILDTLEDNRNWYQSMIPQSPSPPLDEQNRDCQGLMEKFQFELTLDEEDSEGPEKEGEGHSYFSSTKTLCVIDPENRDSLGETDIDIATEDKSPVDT
Sequence of Ubiquitin carboxyl-terminal hydrolase 1 (Homo sapiens) (O94782 whole entry, looked up): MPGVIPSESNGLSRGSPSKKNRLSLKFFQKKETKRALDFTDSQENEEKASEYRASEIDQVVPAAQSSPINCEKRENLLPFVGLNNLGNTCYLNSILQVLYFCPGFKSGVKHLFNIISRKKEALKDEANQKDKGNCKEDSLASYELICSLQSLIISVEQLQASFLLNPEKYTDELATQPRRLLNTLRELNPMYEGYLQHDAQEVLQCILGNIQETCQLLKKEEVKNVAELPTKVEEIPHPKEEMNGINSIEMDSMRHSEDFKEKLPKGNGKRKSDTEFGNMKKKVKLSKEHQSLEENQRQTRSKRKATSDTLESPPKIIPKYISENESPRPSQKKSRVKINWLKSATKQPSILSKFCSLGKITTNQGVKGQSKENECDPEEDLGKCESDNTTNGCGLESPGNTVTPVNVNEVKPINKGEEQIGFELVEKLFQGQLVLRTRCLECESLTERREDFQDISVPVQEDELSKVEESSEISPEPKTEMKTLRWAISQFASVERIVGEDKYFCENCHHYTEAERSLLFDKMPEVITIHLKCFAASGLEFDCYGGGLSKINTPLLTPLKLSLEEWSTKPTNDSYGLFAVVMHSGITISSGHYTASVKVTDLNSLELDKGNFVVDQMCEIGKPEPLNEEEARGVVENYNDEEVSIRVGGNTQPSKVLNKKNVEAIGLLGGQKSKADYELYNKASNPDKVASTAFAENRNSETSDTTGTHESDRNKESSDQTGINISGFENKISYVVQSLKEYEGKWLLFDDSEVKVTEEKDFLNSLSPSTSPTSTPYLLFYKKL

On to `O=c1c(-c2ccc(F)cc2)nc2cnc(N3CCNCC3)nc2n1-c1ccccc1`, for which the Potency is > 11.4 µM (inactive) in [1], 10 µM (active) in experiment [2] and > 46 µM (inactive) in [3]. For the same compound, the Potency entry in [4], in [5], in experiment [6], in [8], in experiment [9] and in [10] was “inactive” in each case. Besides, the Potency result in experiment [11] and in experiment [12] was “inactive” each time. Moreover, in experiment [7] (at 57.5 µM (top of the series)), the activity change, negative = inhibition was 6.93% (inactive). The max response is 19.9% in [7] (measured here: cell count channel max response), 25.6% in experiment [7] (measured here: lipid channel max response) and -15.9% (inactive) in experiment [13].
`CN1CCN(c2ncc3nc(CCc4ccccc4)c(=O)n(Cc4ccc(F)cc4)c3n2)CC1`: the Potency in [1] is > 11.4 µM (inactive); in experiment [17], > 9.22 µM (inactive); in experiment [3] it was > 46 µM (inactive); in experiment [19], 5.01 µM (active); in experiment [12], 25.1 µM (active). For the same compound, the activity change, negative = inhibition in experiment [14] was 4.85% (inactive); in experiment [15] it was -12.2% (inactive). Further, the Potency entry in [2], in [5] and in [11] was “inactive” in each case. For the same compound, in experiment [16], the activity, negative = inhibition is -1.54% (inactive). Moreover, in experiment [18], the compound was called inactive. Moreover, in experiment [20], the activation was -6.17% (inactive).
